# PubChem BioAssay AID1347416 (National Center for Advancing Translational Sciences (NCATS), 2020)
# In all, about 4,100 compounds went through this assay and about 1,600 (39%) were called active. Another 25% or so got no clear call; they are omitted. Some of the results follow. Unmarked numbers belong to inactive results. Calls follow the shape of the dose curve; as a rule, active = well fitted inhibition curve with a large enough effect; inconclusive = small, poorly fitted or top-dose-only effect; inactive = no such curve, though single readings can be large or run the other way.
# Test: qHTS Validation assay for Inhibitors of Plasmodium falciparum Dd2 growth in vitro; also: nearly all actives have a fitted effect of over 70% in size
# Conditions: P. falciparum Dd2 in RBCs, SYBR Green growth, 72 h; series mostly up to 28.7 µM; activity change, negative = inhibition: at the top concentration
# Outline: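 P. falciparum Dd2-infected red blood cells (2.5% hematocrit, 0.3% parasitemia) grown 72 h at 37 °C under 5% O2 with compounds in a titration, 29 uM to 0.5 nM final. Growth read as SYBR Green-1 fluorescence after ~16 h lysis; artesunate 300 nM as positive control.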
# % is scaled to controls: 0 for no effect and ±100 for the full control effect; potency is read from the fitted curve at half-maximal effect.
Compound,"activity change, negative = inhibition",Potency
COc1cc(O)c(C(CCN2CCCC(C)C2)c2ccc3c(c2)OCO3)c(OC)c1 (stereo unspecified),–,531 nM (active)
CCOC(=O)c1c(NC(=O)CSc2cn(CCNC(=O)c3cccc(C(F)(F)F)c3)c3ccccc23)sc2c1CCC2,9.72%,–
COc1cc(OC)c(NC(=O)N2CCc3cc(S(=O)(=O)N4CCC(C)CC4)ccc32)cc1Cl,39.5%,–
CCOC(=O)C1(Cc2ccccc2Cl)CCNCC1,–,2660 nM (active)
Cc1cc(O)c(-c2ccnc3cc(-c4ccccc4)nn23)cc1Cl,–,1880 nM (active)
O=C(N/N=C(\c1ccccc1)c1cccnc1)c1cccc(F)c1,–,4220 nM (active)
CCOC(=O)c1cc(Sc2ccccc2N)cc(C(=O)OCC)n1,-6.23%,–
COc1ccc(-c2c3c(nc4sc(C(=O)Nc5ccc(Cl)cc5)c(N)c24)CC(C)(C)CC3=O)cc1,–,376 nM (active)
COc1cc(O)c(C(CCN2CCOCC2)c2ccc3c(c2)OCO3)c(OC)c1 (stereo unspecified),–,4220 nM (active)
CC(C)c1ccc(CN2CCc3ncc(C(=O)NCCN4CCNC4=O)n3CC2)cc1,21.5% [at 43.1 µM],–
COc1ccc(-c2noc([C@@H]3CCCN3C(=O)Cc3ccccc3Cl)n2)cc1,-6.35%,–
Cc1ccc(NC(=O)Cn2ccnc2)cc1C,49.5%,–
CCOC(=O)c1ccccc1NC1c2ccccc2C(=O)N1C1CCN(C(=O)OCC)CC1 (stereo unspecified),–,13300 nM (active)
Cc1cc(Cl)ccc1NC(=O)N1C[C@H](c2nc(-c3cccnc3)no2)[C@@H](C)C1,-5.05%,–
COc1ccc(-c2c3c(nc4sc(C(=O)Nc5ccc(F)cc5)c(N)c24)CC(C)(C)CC3=O)cc1,–,944 nM (active)
CCN(CC)c1ccc(C(=O)NCc2nnc3c(-c4nc(C(C)C)no4)cccn23)cc1,-11.1%,–
O=C1NCN(c2ccccc2)C12CCN(CCCC(c1ccc(F)cc1)c1ccc(F)cc1)CC2,–,5310 nM (active)
CCN1C(=O)c2cccc3c(S(=O)(=O)Nc4ccccc4)ccc1c23,37.8%,–
Cc1nn(C)cc1CN1CCC(O)(c2ccccc2)[C@H](N2CCCC2)C1 (stereo partly specified),-28.5%,–
CCCCN(C)CCCNC(=O)Cn1ncc2c3ccccc3n(Cc3cc(C)ccc3C)c2c1=O,–,750 nM (active)
COc1cccc(CN2CCc3nc(N4CCOCC4)[nH]c(=O)c3CC2)c1OC,1.69%,–
COc1cccc(OCCn2cc(C(=O)c3ccco3)c3ccccc32)c1,54.6%,–
COCCc1noc([C@@H]2CN(Cc3ccc(C)o3)C[C@H]2CO)n1,0%,–
CCC(C)NC(=O)c1cc2c(Cl)nc3ccc(C)cc3c2s1 (stereo unspecified),-5.46%,–
CN(C)c1ccc(C(=O)N[C@H]2CO[C@H]3[C@@H]2OC[C@@H]3n2cc(COc3ccccc3)nn2)cc1,48%,–
COc1cc(Cl)c(NC2=CC(=O)C(=O)c3ccccc32)c(OC)c1,–,1680 nM (active)

Compound,"activity change, negative = inhibition",Potency
CN1C[C@@H](NC(=O)COc2ccccc2)C[C@H]1c1nc(-c2ccc3c(c2)OCO3)no1,21.1% [at 43.1 µM],–
Cc1ccccc1-n1c(=O)/c(=C\c2ccco2)s/c1=C(/C#N)C(=O)Nc1ccccc1,–,5310 nM (active)
COCCOCC1(CNC(=O)c2cnccn2)C[C@@H](O)[C@@H](O)C1 (stereo partly specified),54.4% [at 43.1 µM],–
CCn1c(SCC(=O)NNC(=O)Cc2ccccc2)nnc1-c1ccncc1,11.2%,–
O=C(c1cccs1)c1cn(CCOc2ccc(Cl)cc2)c2ccccc12,–,5960 nM (active)
Oc1ccc(Cl)cc1-c1cc(C(F)(F)C(F)F)nc(-c2ccccc2)n1,–,842 nM (active)
COc1cc(O)c(C(CCN2CCCCC2)c2ccc3c(c2)OCO3)c(OC)c1 (stereo unspecified),–,1330 nM (active)
Fc1cccc(NC(=S)NNc2c3ccccc3nc3ccccc23)c1,–,15000 nM (active)
COc1cc(OC)c(NC2=CC(=O)C(=O)c3ccccc32)cc1Cl,–,2990 nM (active)
CC1(C)N=C(N)N=C(N)N1c1ccc(OCCCOc2ccccc2)c(Cl)c1,–,2990 nM (active)
COc1ccccc1N1CCN([C@H]2[C@@H]3OC[C@@H](O3)[C@@H](N(CC3CC3)CC3CC3)[C@@H]2O)CC1,16.2%,–
CC(=O)N1CCN(C(=O)C[C@@H]2CCNC[C@@H]2Cc2cc(CSc3ccccc3)on2)CC1,-1%,–
O=c1c2cc3c(nc2ncn1Cc1ccccc1F)CCCC3,0%,–
CC(Oc1ccc(Br)cc1)c1nc2c3ccccc3nc(=S)n2[nH]1 (stereo unspecified),12%,–
CC1(C)Cc2nc3sc4c(SCC(=O)O)ncnc4c3cc2CO1,-5.19%,–
COc1ccc(NC(=O)c2sc3nc4c(c(-c5ccc(OC)cc5)c3c2N)C(=O)CC(C)(C)C4)cc1,–,1880 nM (active)
COc1ccccc1NC(=O)Cn1cccc1-c1nc(-c2ccc(F)cc2)no1,-5.56%,–
COc1cc(O)c(C(CCN2CCN(c3ccccc3)CC2)c2ccc3c(c2)OCO3)c(OC)c1 (stereo unspecified),–,842 nM (active)
CC1=C(C(=O)NCc2ccccn2)C2(CCC(C)CC2)OC1=O (stereo unspecified),26.2%,–
OC(CNC1CCCc2ccccc21)COc1c(Cl)cccc1Cl (stereo unspecified),–,1680 nM (active)
COCCn1cnc2ccc(Nc3ccc(C(F)(F)F)cc3)nc2c1=O,9.07% [at 43.1 µM],–
CCOC(=O)c1cc(C)n(Cc2ccc(OCC)c(OC)c2)c1C,–,10600 nM (active)
Cc1nc2sc(C(=O)Nc3ccc(F)cc3)c(N)c2c(-c2ccc(Br)cc2)c1C(=O)Nc1ccc(Cl)cc1,–,8410 nM (active)
COCC(=O)NC[C@H]1CCN(Cc2ccc(Cl)cc2)C[C@H]1N(C)C,13.5%,–
CC(C)c1noc(-c2cccn3c(CNC(=O)c4ccc(F)cc4Cl)nnc23)n1,-11.9%,–
